# uPA surface inh – inhibitors of cell surface uPA generation; cell surface uPA generation assay, qHTS; Potency, µM (titrated, usually from 38.3 µM), inactives show at the top dose activity change, negative = inhibition, hits mostly inhibitors; actives 0.31% (n = 330,000); active means well fitted inhibition curve with a large enough effect; inconclusive means small, poorly fitted or top-dose-only effect; inactive means no such curve, though single readings can be large or run the other way; tested in mouse RAW 264.7 cells; further: potency means the concentration at half of the fitted maximal effect; nearly all actives have a fitted effect of over 55% in size
# TDP1 cell CPT – DT40-hTDP1 cell growth loss with CPT; AID 686979; actives 12% (n = 420,000); Potency, µM (highest dose often 46.2 µM), inactives show at the top dose activity change, negative = growth inhibition, usual class: inhibitors; chicken DT40 Tdp1-/-;hTDP1 cells + 20 nM CPT, ATP luminescence, 48 h; further: potency means the concentration at half of the fitted maximal effect; nearly all actives have a fitted effect of over 55% in size
#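 Chicken DT40 Tdp1-/- cells stably complemented with human TDP1 were seeded at 400 cells/well in medium containing 20 nM camptothecin, exposed to pin-transferred compounds, and grown at 37 °C for at least 48 hr. Viability was read as ATP luminescence.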
# HT1080 IDH1KD tx – HT-1080 IDH1 knockdown cell toxicity (counter line) | HT-1080 IDH1 knockdown viability, ATP luminescence, 48 h | Potency, µM (highest dose often 46.1 µM), for the others: at the top dose activity, negative = toxicity, usual class: cytotoxic | actives 2% (n = 360,000) | AID 686971;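 further: potency means the concentration at half of the fitted maximal effect; 0% = DMSO wells and -100% = cell-free medium wells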
#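 Knockdown cells (IDH1KD HT-1080) received compounds 2 h after plating at 750 cells/well and were kept 48 h at 37 °C in 5% FBS RPMI. A CellTiter-Glo luminescence read gave % activity for curve fitting.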
# HT1080-NT tox – kills 2HG-producing HT-1080-NT fibrosarcoma cells | HT-1080-NT fibrosarcoma viability, CellTiter-Glo ATP luminescence, 48 h | Potency, µM (top dose mostly 46.1 µM), inactives show at the highest dose activity, negative = less viability, actives largely listed as cytotoxic | actives 1.6% (n = 360,000);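 further: NT is the 2HG producing partner of a matched IDH1 knockdown line; potency means the concentration at half of the fitted maximal effect; 0% = DMSO-treated cells and -100% = media-only wells without cells; nearly all actives have a fitted effect of over 55% in size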
#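 Toxicity toward the 2HG-producing NT line was scored as %Activity, normalised to DMSO and no-cell wells, from CellTiter-Glo luminescence after 48 hours' treatment.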
# IL1B secr inh – inhibitors of inflammasome signaling (IL-1 beta secretion). actives 4.7% (n = 360,000). activity change, % at 57.5 µM. THP-1 LPS/ATP IL-1B secretion, AlphaLISA, 16 h; active compounds read low; in the data active means activity change below about -50%; inconclusive means mostly about -30% to -49%
#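 Secreted IL-1B measured by AlphaLISA bead assay after 16 h compound exposure of THP-1 cells; compounds (final up to 57.5 uM) added 1 h before LPS (250 ng/mL) and ATP (1.25 mM) stimulation; lower signal means less secretion.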
# TDP1 cell noCPT – qHTS for Inhibitors of human tyrosyl-DNA phosphodiesterase 1 (TDP1): qHTS in cells in absence of CPT | AID 686978, 2013 | actives 15% (n = 420,000) | DT40 Tdp1-/- hTDP1 cells, no CPT, ATP luminescence, 48 h | Potency, µM (top dose mostly 46.2 µM), for inactives: top-dose activity change, negative = growth inhibition, hits mostly inhibitors; further: potency means the concentration at half of the fitted maximal effect; nearly all actives have a fitted effect of over 55% in size
#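 Camptothecin absent (DMSO only). Human TDP1-complemented DT40 knockout cells, 400 cells/well, 37 °C for minimum 48 hr; ATP measured via CellTiter-Glo, 30 min dark incubation, luminescence.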
# The depositor's hits bear a star; ? = inconclusive; nt = not tested or not shown; [ ] = remark or other dose. A selection: hits, their analogues and other compounds. The true share with any hit is near 19%. Unless noted, the call rests on the fitted dose curve; in most records, active means well fitted curve in the direction sought with a large enough effect; inconclusive means small, poorly fitted or top-dose-only effect, or another doubt; inactive means no such curve, though single readings can be large; an effect the other way counts as inactive or inconclusive. Unless noted, on the % scale 0 is the no-effect control and ±100 the full control effect.
SMILES,uPA surface inh,TDP1 cell CPT,HT1080 IDH1KD tx,HT1080-NT tox,IL1B secr inh,TDP1 cell noCPT
C=C(C)Cn1c(=O)c2c(nc3n2CCCN3CCc2ccccc2)n(C)c1=O,-3%,?,-3%,-4%,6,13µM*
CCn1c(SCC(=O)c2c[nH]c3ccccc23)nnc1-c1cccs1,-7%,?,?,?,35,5.8µM*
CCOc1ccc(/C=C/c2nc(C#N)c(NCCCN(C)C)o2)cc1,-5%,21µM*,?,?,-76*,?
O=C(NNc1c(F)c(F)cc(F)c1F)c1ccco1,-7%,-20%,4%,10%,32,2%
COc1ccccc1NC(=O)c1sc(-c2ccc(Cl)cc2)cc1N,nt,?,nt,nt,nt,18µM*
COC(=O)C[C@H]1c2cc(C(F)(F)F)ccc2S(=O)(=O)N1c1ccc(N(C)C)cc1,-14%,13µM*,1%,0%,41,10µM*
Cc1ccn(CC(=O)N2CCCC(N3CCN(c4cccc(C(F)(F)F)c4)CC3)C2)n1 (centres undefined),nt,?,-3%,-5%,-2,?
Cc1c(Br)ccc(NC(=O)Cn2nc(-c3cccs3)ccc2=O)c1C,-2%,-9%,-4%,-23%,14,-19%
O=C1OC(/C(=C\Nc2ccccc2)[N+](=O)[O-])c2ccccc21 (centres undefined),-7%,-6%,?,?,-104*,-13%
COc1ccc(NC(=O)c2cccc(S(=O)(=O)N(C)c3ccccc3)c2)cn1,-2%,16µM*,13%,13%,10,16µM*
Cn1c(=O)c2c(nc(CN3CCN(c4ccccc4F)CC3)n2Cc2ccc(F)cc2)n(C)c1=O,nt,10µM*,nt,nt,nt,10µM*
CCOC(=O)C1=C(C)NC(C)=C(C(=O)OCC)C1c1ccc([N+](=O)[O-])s1,2%,15µM*,?,?,4,10µM*
COc1ccc(Cl)cc1NC(=S)NCc1cccs1,-1%,8%,-4%,0%,23,-6%
CCOc1ccccc1CNC(=O)Cn1nc(N2CCN(c3ccccc3)CC2)ccc1=O,nt,21µM*,nt,nt,nt,21µM*
COc1ccc(/C(C)=N/NC(=O)CN(c2ccc(OC)cc2)S(=O)(=O)c2ccccc2)cc1,-5%,-3%,-1%,15%,-8,-12%
CN(CC(=O)Nc1ccc(F)cc1F)S(=O)(=O)c1ccc(C(=O)N2CCOCC2)s1,nt,?,nt,nt,nt,-12%
Cc1c(C(=O)NCc2cccc(Cl)c2)sc(=O)n1Cc1ccc(C(=O)N(C)C)cc1,nt,16µM*,-8%,-16%,-12,?
O=C1C2C(c3cccc(/C=C/c4ccccc4)c3)CC=CC2C(c2ccc3ccccc3c2)N1Cc1ccccc1 (centres undefined),20%,?,11%,5%,15,16µM*
Cc1c(N)cc[n+](CC(=O)c2ccccc2)c1C,-1%,21µM*,?,-9%,-70*,21µM*
COc1cccc(N2CCc3c(C)nc4ccc(Cl)cc4c32)c1,-12%,10µM*,21µM*,?,-96*,7.3µM*
Cc1ccc(S(=O)(=O)N2CC3C(=O)CC(c4ccccc4)N(S(=O)(=O)c4ccc(C)cc4)C3CC2c2cccc(Cl)c2)cc1 (centres undefined),nt,-3%,23%,?,51,-7%
Cc1ccc(NC(=O)CN(C)C(=O)COC(=O)c2ccc(Cl)cc2O)cc1,?,?,-4%,0%[9.24 µM],0,-5%
Cc1ccc2cc(C)c3nnc(SCC(=O)N4CCN(C(=O)c5ccco5)CC4)n3c2c1,0%,-27%,-1%,-14%,-23,?
NS(=O)(=O)c1ccc(CNC(=O)c2cc(S(=O)(=O)N3CCOCC3)c(Cl)cc2Cl)cc1,1%,1%,9%,7%,20,-13%
CC(=O)c1sc(N/N=C/c2cccc(O)c2)nc1C,?,26µM*,-19%,-14%,43,12µM*
SMILES,uPA surface inh,TDP1 cell CPT,HT1080 IDH1KD tx,HT1080-NT tox,IL1B secr inh,TDP1 cell noCPT
O=C(c1ccncc1)c1ccc(NS(=O)(=O)c2ccc(Br)s2)cc1,2%,16µM*,0%,-2%,26,18µM*
COc1ccc(C(O)c2nc(-c3ccccc3OC)cs2)cc1 (centres undefined),nt,?,15%,6%,10,?
CCCn1c(C)nc2cc(Cl)c(N3CCN(c4nc(-c5ccc(C)cc5)cs4)CC3)cc21,-8%,?,-3%,-10%,20,?
CC1(C(=O)NS(=O)(=O)C2CC2)CCCN(C(=O)c2cccs2)C1 (centres undefined),nt,5.2µM*,4%,30%,37,6.5µM*
COc1ccc(Br)cc1CN1CCN(Cc2c[nH]c3ccccc23)CC1,-8%,4.6µM*,21µM*,?,-74*,7.3µM*
COc1cc(Br)cc(/C=C/c2ccc3cccc(O)c3n2)c1O,8%,15µM*,?,?,-6,9.2µM*
Cc1ccc(Nc2ccc([N+](=O)[O-])ccc2=O)cc1,1%,9%,-1%,-2%,-6,0%
CCOC(=O)[C@H]1[C@H]2COc3ccc(OC)cc3[C@@H]2N2C(=O)CN(Cc3ccc(F)cc3)C(=O)[C@@]12C,9%,?,-1%,-1%,12,?
Cc1cc(C)cc(OC(=O)c2cc(-c3ccc4c(c3)OCCO4)on2)c1,nt,-5%,nt,nt,nt,-9%
COc1cc(/C=C(\C#N)c2nc3ccccc3s2)ccc1OCC(=O)Nc1ccccc1,7%,5.2µM*,7%,9%,34,4.6µM*
CSc1ncccc1C(=O)Nc1ccncc1,-3%,17%,15%,9%,11,1%
CC1(C(=O)NS(=O)(=O)Cc2ccccc2)CCN1C(=O)C1(c2ccc(Cl)cc2)CCC1 (centres undefined),nt,?,9%,-12%,30,-17%
COc1ccc(CSc2nc3ccncc3n2Cc2nc(-c3ccc(OC)c(OC)c3)oc2C)cc1,nt,26µM*,nt,nt,nt,?
CCc1nc(SCC(=O)NNC(=O)c2ccc(OC)cc2)c2ccccc2n1,0%,?,9%,0%,-29,-16%
COc1ccc(CC(=O)NC2CC(=O)N(c3ccc4c(c3)OCCO4)C2)cc1 (centres undefined),nt,-4%,nt,nt,nt,10%
CC(Oc1ccc(Cl)cc1Cl)C(=O)NCCC1=CCCCC1 (centres undefined),-1%,?,-13%,-27%,-57*,?
CCSc1ncc(/C=N/Nc2ccccc2)n1C,4%,23µM*,-27%,-24%,16,16µM*
CC(=O)c1ccc(N2CCN(c3ncnc4c3c(-c3ccccc3)cn4-c3cccc(C)c3)CC2)cc1,nt,-14%,nt,nt,nt,-20%
COc1cc(F)cc(-c2ccc3c(c2)c(-c2cccs2)c(-c2cc(OC)cc(OC)c2)n3C)c1,1%,18µM*,-4%,-17%,2,23µM*

# From PubChem BioAssay
